In the library only some 2.2% were active in any assay of this set; here they are far more common.
Efflux pump inh: antifungal efflux pump inhibition, Nile Red retention | AID 485275 | S. cerevisiae Candida pump triplex | 330,000 compounds, 0.44% hits | inhibition, % at 10 µM;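 active = plate passing quality check with inhibition over a set limit, or well fluorescence over plate mean plus 4 SD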;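 also: Nile Red retained in pooled yeast measured as flow cytometry median fluorescence; 0% = buffer negative control and 100% = Enniatin B positive control; higher means more Nile Red kept so more efflux inhibition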
SKN-1 inh: blocks SKN-1 activity in C. elegans. C. elegans VP596 Pgst-4::GFP/RFP ratio, acrylamide-induced, 24 h. inhibition, % at 21.8 µM. 360,000 compounds, 0.49% hits;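 active = interference check ratio from 0.5 to 1.5 plus GFP to RFP signal ratio inhibition reaching or exceeding a fixed threshold, cut at about 30% in these data, passing the limit was not always enough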
SUMO Mot1 rescue: SUMOylation pathway inhibition by Mot1-301 growth rescue; S. cerevisiae Mot1-301 growth rescue, ATP luminescence, 38.5C; percent above DMSO median, 100 means doubled; growth rescue, % at 18.8 µM; 320,000 compounds, 1% hits; AID 2716;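 active = every valid replicate shows activation above 250% relative to neutral control wells; inactive = the rest, any valid replicate at or below 250%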;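 also: OY570 slx delta 5 strain wells were the positive control but not used for scaling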
sPLA2-III inh: Blocks human group III sPLA2 activity; Q9NZ20; QFRET BODIPY PC-A2 liposome hydrolysis, fluorescence; inhibition, % at 12.2 µM; 370,000 compounds, 0.56% hits;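 active = inhibition above mean plus 3 SD of compounds lying within the high and low control bounds, cut at about 19% in these data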;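 also: 0% = median of test compound wells and 100% = no enzyme DMSO wells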
Target sequence (Q9NZ20 whole entry, looked up): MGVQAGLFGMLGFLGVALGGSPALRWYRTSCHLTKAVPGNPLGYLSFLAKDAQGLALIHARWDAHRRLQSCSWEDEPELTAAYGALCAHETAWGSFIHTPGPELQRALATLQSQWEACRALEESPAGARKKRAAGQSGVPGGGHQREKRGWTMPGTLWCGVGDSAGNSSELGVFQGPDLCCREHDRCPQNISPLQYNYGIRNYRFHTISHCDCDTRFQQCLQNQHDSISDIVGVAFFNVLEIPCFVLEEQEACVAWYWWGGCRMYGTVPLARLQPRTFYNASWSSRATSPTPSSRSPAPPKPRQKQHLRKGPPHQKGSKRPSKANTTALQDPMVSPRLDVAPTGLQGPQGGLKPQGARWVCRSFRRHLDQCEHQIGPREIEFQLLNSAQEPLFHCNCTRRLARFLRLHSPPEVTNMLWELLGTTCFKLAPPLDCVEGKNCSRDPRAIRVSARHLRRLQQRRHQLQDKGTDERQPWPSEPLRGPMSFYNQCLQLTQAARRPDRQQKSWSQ
Cmpd fluor yeast: counter-screen for efflux pump inhibitors: compound fluorescence; fluorescence ratio to DMSO, % at 10 µM; shares compounds with Efflux pump inh; S. cerevisiae AD/pABC3, flow cytometry; 1,700 compounds, 4% hits;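 active = fluorescence ratio to DMSO above its plate's cutoff, the plate mean ratio plus 5 SD, cut at about 210% in these data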;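 also: unstained yeast with no Nile Red so the signal is compound autofluorescence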
Mdr1 pump inh: inhibitors of Candida albicans Mdr1 efflux pump. inhibition, % at 10 µM. 1,700 compounds, 1% hits. shares compounds with Efflux pump inh. S. cerevisiae AD/CaMDR1, Nile Red efflux, flow cytometry; in the data active = inhibition above about 26%;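 also: 0% = DMSO vehicle and 100% = reference inhibitor; higher means more Nile Red retained so more efflux inhibition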
Cdr2 pump inh: blocks the Candida albicans Cdr2 efflux pump in yeast | shares compounds with Efflux pump inh | S. cerevisiae AD/CaCDR2, Nile Red retention, flow cytometry | Nile Red retention ratio vs DMSO, % at 10 µM | 1,700 compounds, 4% hits | AID 588520; in the data active = Nile Red retention ratio vs DMSO above about 190%;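 also: higher ratio means more blocking of Cdr2 efflux of the dye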
CaCdr1 efflux inh: Candida Cdr1 efflux pump inhibition; shares compounds with Efflux pump inh; S. cerevisiae AD/CaCDR1, Nile Red efflux, flow cytometry; 1,700 compounds, 1% hits; AID 588522; inhibition, % at 10 µM;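 active = inhibition above the screen-wide mean plus twice its standard deviation, cut at about 32% in these data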
Starred values were filed as active, the others as inactive; i = inactive; · = no result given.

SMILES	Efflux pump inh	SKN-1 inh	SUMO Mot1 rescue	sPLA2-III inh	Cmpd fluor yeast	Mdr1 pump inh	Cdr2 pump inh	CaCdr1 efflux inh
Cc1ccc(C(=O)N2CCC3(CC2)Oc2ccc(Cl)cc2C(=O)C32CC(c3ccccc3)=NO2)s1 (configuration not stated)	0	-9	-8	4	94	0	91	0
C/C(=N\NC(=O)c1cccc(Cl)c1)C1C(=O)c2ccccc2C1=O	13*	3	-3	7	92	0	101	0
COc1ccc(-c2ccc3c(n2)CCCN3S(=O)(=O)c2ccccc2C)cc1	·	·	·	-8	·	·	·	·
Cc1c(NC(=O)CSc2ncnc3ccccc23)c(=O)n(-c2ccccc2)n1C	1.0*	-13	17	14	95	0	91	0
c1ccc(C(c2c[nH]c3ccccc23)c2c[nH]c3ccccc23)nc1	0	-1	6	-85	·	·	·	·
Cc1cccc(CN2[C@@H](CC(C)C)COCCS2(=O)=O)c1	0	0	-1	2	·	·	·	·
CC1(C(=O)NS(=O)(=O)c2ccc3ccccc3c2)CCN1C(=O)Cc1ccc(-c2ccccc2)cc1 (configuration not stated)	·	-4	·	-58	·	·	·	·
O=[N+]([O-])c1nn(-c2ccc(Cl)cc2)n(O)c1=NCc1ccncc1	0	6	117	5	·	·	·	·
COC(=O)c1nn(-c2ccccc2)nc1-c1nn(-c2ccccc2)nc1C(=O)OC	0.4*	-26	12	-1	101	0	98	0
COC(=O)C1=C(C)N(Cc2ccccc2C(F)(F)F)C(=NCc2cc(OC)c(OC)c(OC)c2)NC1c1cccc(C(F)(F)F)c1 (configuration not stated)	·	·	·	-12	·	·	·	·
COC(=O)c1ccccc1NC(=O)NC1CCCC1	0	13	-15	-6	·	·	·	·
NC1=NC(=O)/C(=C/c2ccccc2OS(=O)(=O)c2ccc3ccccc3c2)S1	0	5	1	17	·	·	·	·
O=S1(=O)CC(N2CCCC2)CN1C1CCCCC1 (configuration not stated)	·	8	·	1	·	·	·	·
COCCNC(=O)C1C(=O)Nc2ccccc2C(=O)N1Cc1ccccc1 (configuration not stated)	·	11	·	5	·	·	·	·
Nc1[nH]c(C(=O)c2ccccc2)c(-c2cccc3ccccc23)c1C(=O)NCc1ccc(Cl)cc1Cl	·	·	·	-3	·	·	·	·
CCOC(=O)N1CCN(C(=O)c2cc3c(-c4cccc(OC)c4)nn(C)c3s2)CC1	0	22	-11	4	·	·	·	·
CCCOc1cc(N(CC)CC)ccc1/C=C(/C#N)c1nc2ccc(C)cc2[nH]1	0.7*	29	2	-46	241*	0	127	0
COc1ccc(CNC(=O)c2cc3c(=O)n4ccccc4nc3n(Cc3cccnc3)c2=N)cc1	0.9*	3	-20	5	96	0	105	0
CCOC(=O)c1c(N)sc(C(=O)N2CCCCCC2)c1C	0	-4	0	3	·	·	·	·
O=C(Nc1ccc(F)cc1)N1CCN(C(=O)C2CCCO2)CC1 (configuration not stated)	0	14	2	12	·	·	·	·
CCCCN(C)C1=CC2=CC(=C(C#N)C#N)CCC2CC1 (configuration not stated)	5.5*	-48	-5	-398	231	1	282*	1
CCOc1ccc(C(O)(c2ccccc2)C(CN2CCCC2)c2ccccc2)cc1 (configuration not stated)	0	24	-8	-4	·	·	·	·
Cc1ccc(CNC(=O)CCCCn2c(=O)[nH]c3ccsc3c2=O)cc1	0	-1	-12	-2	·	·	·	·
CCN(C(=O)[C@@H](C)[C@@H](O)c1ccc(C(C)=O)cc1)c1ccccc1	·	·	·	9	·	·	·	·
O=C(O)c1cccc(-c2ccc(/C=c3/sc4nc5ccccc5n4c3=O)o2)c1	3.9*	8	4	-2	133	0	262*	0
SMILES	Efflux pump inh	SKN-1 inh	SUMO Mot1 rescue	sPLA2-III inh	Cmpd fluor yeast	Mdr1 pump inh	Cdr2 pump inh	CaCdr1 efflux inh
Cc1ccc(Cn2cc(COC(=O)NCC(C)C)nn2)cc1	·	·	·	7	·	·	·	·
Cc1ccc2c(c1)[C@H]1[C@H](CO2)[C@H](c2ccccc2)[C@]2(C)C(=O)Nc3cc(F)c(F)cc3C(=O)N12	0	4	197	7	101	0	98	0
COc1cc(/C=C/C(=O)c2ccc([N+](=O)[O-])o2)ccc1O	0.8*	-19	121	1	188	0	161	0
COc1ccccc1NC(=O)C1CCN(S(=O)(=O)c2cccs2)CC1	172*	-9	2	2	111	1	108	0
COc1ccc(C2CC(c3ccccc3)=NN2C(=S)Nc2ccccc2)cc1 (configuration not stated)	0	6	·	-3	·	·	·	·
N#C/C(=C\c1ccccn1)c1nc2ccccc2s1	1.6*	10	0	-6	160	0	247*	1
C[C@H](O)[C@@H]1C(=O)N2CCc3c([nH]c4c(-c5ccccc5)cccc34)[C@@H]2C[C@@H]1N(C)C(=O)NC1CCCCC1	·	·	·	0	·	·	·	·
Cc1ccc(-c2c[n+](CC(=O)Nc3ccccc3C)c3n2CCC3)cc1	0	-1	i	14	103	0	92	0
COc1ccc(C(C(=O)NCc2ccccc2)N(Cc2ccco2)C(=O)c2cnccn2)cc1 (configuration not stated)	0	1	-3	0	·	·	·	·
NS(=O)(=O)c1cccc(NC(=O)CSc2nnc(-c3ccncc3)n2C2CC2)c1	0	-11	-25	-9	·	·	·	·
CSc1ccc(CCNS(=O)(=O)c2csc(C(N)=O)c2)cc1	0	2	1	-22	·	·	·	·
COc1cc([N+](=O)[O-])cc(/C=N/NC(=O)c2cc(-c3ccccc3)nc3ccccc23)c1O	0	-5	-11	-3	·	·	·	·
CCCN1C(=O)c2[nH]nc(-c3ccccc3)c2C1c1ccc(C)cc1 (configuration not stated)	·	·	·	-13	·	·	·	·
S=C(NCc1ccccc1)N1CCc2ccccc2C1	0	13	·	1	93	0	100	0
O=C(c1cc(-c2ccccc2)on1)N1CCN(c2ccccc2)CC1	0	4	86	4	·	·	·	·
